The record followed here is PubChem BioAssay AID488853 (National Center for Advancing Translational Sciences (NCATS), 2010).

Values without a mark were called inactive. Activity calls are given as the source filed them. The call rests on the fitted dose curve; in most records, active means well fitted curve in the direction sought with a large enough effect; inconclusive means small, poorly fitted or top-dose-only effect, or another doubt; inactive means no such curve, though single readings can be large or run the other way.

For the test, the target named is Lysosomal acid glucosylceramidase (Homo sapiens) (UniProt P04062). The test is described as follows: qHTS Assay for Inhibitors and Activators of N370S glucocerebrosidase as a Potential Chaperone Treatment of Gaucher Disease: Activity in Non-Mutant Spleen Using Alternate Substrate Confirmation for Probe SAR. The note with it: human spleen homogenate, resorufin-glucoside fluorescence, 40 min; series mostly up to 57.5 µM; activity change, negative = inhibition: at the top concentration. An excerpt: NIH Chemical Genomics Center [NCGC] NIH Molecular Libraries Probe Production Centers Network [MLPCN] MLPCN Grant: MH086442-01 Assay Submitter (PI): Wei Zheng Glucocerebrosidase (GC) catalyzes the hydrolysis of beta-glucocerebroside to glucose and ceramide in lysosomes. Mutations in the glucocerebrosidase gene result in Gaucher disease, an autosomal recessive lysosomal storage disorder. Many of the mutations encountered in patients with Gaucher disease are missense alterations that may cause misfolding, decreased stability and/or mistrafficking of this lysosomal protein. […] These inhibitors include iminosugar analogs and three non-iminosugar inhibitors identified from a previous HTS of 62,000 compounds with the wild type recombinant enzyme. However, the enhancement of enzyme activity by the chaperone action of an enzyme inhibitor must be balanced against the direct inhibition of the enzyme. An enzyme activator could also function as a chaperone by binding to the enzyme and helping to correct its misfolding and mistrafficking. While activators for GC have not yet been identified, they may have better therapeutic potential than inhibitors. Therefore the discovery and development of chemical activators may provide a new strategy for the chaperone therapy. We have optimized a new assay using N370S mutant GC derived from the spleen of a Gaucher patient. […] In addition, the MLPCN compound library has expanded, which increases the chance of finding new and better probes. This confirmation assay tests for compound activity in spleen homogenate containing wildtype enzyme using an alternate resorufin-based substrate.
Chain of Lysosomal acid glucosylceramidase (Homo sapiens) (P04062 whole entry, looked up): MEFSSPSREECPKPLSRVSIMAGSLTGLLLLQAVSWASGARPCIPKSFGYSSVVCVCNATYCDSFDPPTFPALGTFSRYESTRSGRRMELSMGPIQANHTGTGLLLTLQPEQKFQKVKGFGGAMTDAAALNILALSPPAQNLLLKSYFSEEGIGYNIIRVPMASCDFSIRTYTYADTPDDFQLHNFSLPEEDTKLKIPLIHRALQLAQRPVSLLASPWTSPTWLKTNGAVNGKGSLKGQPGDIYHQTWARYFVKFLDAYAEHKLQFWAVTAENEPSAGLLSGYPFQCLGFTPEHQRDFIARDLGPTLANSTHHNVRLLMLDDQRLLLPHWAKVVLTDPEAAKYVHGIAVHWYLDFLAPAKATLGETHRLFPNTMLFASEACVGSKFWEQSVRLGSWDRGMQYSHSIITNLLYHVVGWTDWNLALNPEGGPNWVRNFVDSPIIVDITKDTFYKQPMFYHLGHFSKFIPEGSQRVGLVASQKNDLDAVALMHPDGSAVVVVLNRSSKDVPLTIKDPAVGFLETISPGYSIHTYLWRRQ
NCGC Assay Protocol Summary: This is a fluorogenic enzyme assay with resorufin-beta-D-glucopyranoside as the substrate and wildtype glucocerebrosidase from human spleen homogenate as the enzyme preparation. Upon the hydrolysis of this fluorogenic substrate, the resulting product, […] which can be detected by a standard fluorescence plate reader. Data were normalized to the controls for basal activity (without enzyme) and 100% activity (with enzyme). The AC50 values were determined from concentration-response data modeled with the standard Hill equation. Assay buffer: 50 mM citric acid (titrated with potassium phosphate to pH 5.0), 100 mM potassium chloride, 10 mM sodium chloride, 1 mM magnesium chloride, 0.01% Tween-20. 1536-well assay protocol: (1) Add 2 ul/well of spleen homogenate (27 ug final) (2) Add 23 nL compounds in DMSO solution. The final titration was 0.5 nM to 58 uM. (3) Add 2 ul of substrate (1 mM final) (4) Incubate at 37C for 40 min. (5) Add 2 ul stop solution (1M NaOH and 1M Glycine mixture, pH 10) (6) Detect the assay plate in a ViewLux plate reader (PerkinElmer) with Ex=365 nm and Em=440nm. Keywords: Glucocerebrosidase, beta-glucosidase, Gaucher Disease, pharmacological chaperone, chaperone therapy, high throughput screening, glucocerebrosidase inhibitor, MLSMR, MLSCN, NIH Roadmap, qHTS and NCGC
On to `CC(=O)c1ccc(NC(=O)c2cnn3c(C)cc(C)nc23)cc1`, for which the “activity change, negative = inhibition” value is 0.165%. The same measure, in the same setting: then `COc1cc(NC(=O)c2cnn3c(C)cc(C)nc23)cc(OC)c1OC`, with 0.165%; and `Cc1cc(C)n2ncc(C(=O)Nc3ccc4c(c3)CCC4)c2n1`, with -0.52%. The same measure, in the same setting: then `Cc1cc(C)n2ncc(C(=O)Nc3ccc(Br)cc3)c2n1`, with 21.4%. In the case of `Cc1cc(C)n2ncc(C(=O)Nc3ccc4c(c3)OCO4)c2n1`, the “activity change, negative = inhibition” value is 0.165%. Consider `CNC(=O)c1cnn2c(C)cc(C)nc12`, for which the “activity change, negative = inhibition” value is -0.52%. The same measure, in the same setting: then `Cc1cc(C)n2ncc(C(=O)Nc3ccccc3)c2n1`, with -17%; and `Cc1cc(C)n2ncc(C(=O)Nc3ccc4c(c3)OCCO4)c2n1`, with 0.165%.

In the case of `O=C(Nc1cnn(Cc2ccc(F)cc2)c1)c1cnn2c(C(F)F)cc(-c3ccccc3)nc12`, the “activity change, negative = inhibition” value was 0.187%. Same read-out and setting: the same measure for `Cc1cc(C)n2ncc(C(=O)Nc3ccccc3C)c2n1`: -0.516%. As for `Cc1cc(C)n2ncc(C(=O)Nc3ccc(S(C)(=O)=O)cc3)c2n1`, the “activity change, negative = inhibition” value is 21.7%. As to `Cc1cc(C)n2ncc(C(=O)Nc3ccc(C#N)cc3)c2n1`, the “activity change, negative = inhibition” value was -0.516%. As for `Cc1ccc(NC(=O)c2cnn3c(C)cc(C)nc23)c(C)c1`, the “activity change, negative = inhibition” value is -0.516%. In the case of `Cc1cc(C)n2ncc(C(=O)NC(C)C)c2n1`, the “activity change, negative = inhibition” value was -0.52%.

Regarding `Cc1cc(C)n2ncc(C(=O)NC3CCC(C(C)(C)C)CC3)c2n1` (configuration not stated), the outcome was inactive.

`CC(=O)c1cccc(NC(=O)c2cnn3c(C)cc(C)nc23)c1`: the “activity change, negative = inhibition” value was 0.165%. Same read-out and setting: then `Cc1cc(C)n2ncc(C(=O)Nc3ccncc3)c2n1`, with 0.187%. On to `Cc1cc(C)n2ncc(C(=O)NCc3ccccc3)c2n1`, for which the “activity change, negative = inhibition” value is -0.52%. Same read-out and setting: the same measure for `CCc1ccc(NC(=O)c2cnn3c(C)cc(C)nc23)cc1`: -0.52%; for `Cc1cc(C)n2ncc(C(=O)NCc3ccco3)c2n1`: 0.187%. Turning to `Cc1cccc(NC(=O)c2cnn3c(C)cc(C)nc23)c1`, the “activity change, negative = inhibition” value was -0.516%.

For the compound `Cc1cc(C)n2ncc(C(=O)Nc3cccc(C(F)(F)F)c3)c2n1`, the “activity change, negative = inhibition” value is 0.165%.

`Cc1cc(C)n2ncc(C(=O)Nc3ccc(C)c(C)c3)c2n1`: the “activity change, negative = inhibition” value was 0.165%. In the case of `C#Cc1ccc(NC(=O)c2cnn3c(C)cc(C)nc23)cc1`, the “activity change, negative = inhibition” value was 0.187%. Turning to `Cc1cc(C)n2ncc(C(=O)Nc3cccc(C#N)c3)c2n1`, the “activity change, negative = inhibition” value was -0.52% [at 19 µM]. On the same count and under the same terms, the same measure for `COc1ccc(NC(=O)c2cnn3c(C)cc(C)nc23)cc1F`: 14.9%; for `Cc1cc(C)n2ncc(C(=O)NCC(C)C)c2n1`: -0.52%; for `Cc1cc(C)n2ncc(C(=O)Nc3ccc(C(C)(C)C)cc3)c2n1`: -0.516%. `COc1ccc(NC(=O)c2cnn3c(C)cc(C)nc23)cc1`: the “activity change, negative = inhibition” value was -0.516%. As to `Cc1cc(C)n2ncc(C(=O)N3CCCC3)c2n1`, the “activity change, negative = inhibition” value is -0.52%. For the compound `CC(=O)Nc1ccccc1NC(=O)c1cnn2c(C)cc(C)nc12`, the “activity change, negative = inhibition” value is -0.516%. Consider `Cc1cc(C)n2ncc(C(=O)NC3CCCCC3)c2n1`, for which the “activity change, negative = inhibition” value is -14.7%.

For `Cc1ccc(NC(=O)c2cnn3c(C)cc(C)nc23)cc1`, the “activity change, negative = inhibition” value is -0.516%.

As for `COc1ccc(NC(=O)c2cnn3c(C)cc(C)nc23)cc1Cl`, the “activity change, negative = inhibition” value was -0.516%. Still for that read-out and setting: then `COc1ccc(NC(=O)c2cnn3c(C)cc(C)nc23)cc1OC`, with 0.165%; and `CC(=O)Nc1ccc(NC(=O)c2cnn3c(C)cc(C)nc23)cc1`, with -0.516%; and `Cc1cc(C)n2ncc(C(=O)Nc3ccc(C(F)(F)F)cc3)c2n1`, with 0.165%.
